# Reference: the supplement of paper PMC10849652
# Of roughly 7,900 targets only a part is listed; those with a hit were picked by preference. About 0.6% of all pairs of compound and target were hits. Unmarked numbers belong to inactive results.
# Tests used:
# Assay in all cases: log2 fold change, soluble protein after heating vs DMSO (PISA); higher = thermal stabilisation; K562 cells, 10 uM, 30 min; active = over 0.2 and 3.5 SD of the protein, either way, in both replicates (recomputed)
# [1] = compound: CS(=O)(=O)c1ccc(-c2cnc(N)c(C(=O)Nc3ccccc3)n2)cc1
# How it was run: (§1)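 For each measurement, 10 μM compound was applied for 30 min to K562 cells at 2×10^6 cells/mL. Aliquots were heated for 3 min across 48°C-58°C, pooled, and extracted in PBS with 0.5% NP-40 at 4°C; the supernatant after 21,000xg for 90 min was soluble protein. This was quantified by TMTpro 16plex LC-MS/MS with channel sums equalised, and thermal stability was reported relative to control samples from duplicates, on a log2 fold-change scale.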
# [2] = compound: C[C@@H](Oc1cc(-c2cnn(C3CCNCC3)c2)cnc1N)c1c(Cl)ccc(F)c1Cl [crizotinib]
# How it was run: as §1
# [3] = compound: C[C@@H]1COCCN1C2=NC(=NC(=C2)C3(CC3)S(=O)(=O)C)C4=C5C=CNC5=CC=C4
# How it was run: as §1
# [4] = compound: C[C@H](C1=CC=C(C=C1)C(=O)NC2=C3C=CNC3=NC=C2)N
# How it was run: as §1
# [5] = compound: C[C@H](Nc1ncnc2nc[nH]c12)c1cc2cccc(Cl)c2c(=O)n1-c1ccccc1 [duvelisib]
# How it was run: as §1
# [6] = compound: Cc1cc(Nc2cc(CN3CCOCC3)c3nc(C)c(Cc4ccc(Cl)cc4F)n3n2)n[nH]1 [gandotinib]
# How it was run: as §1
# [7] = compound: Cc1cc(Nc2cc(N3CCN(C)CC3)nc(Sc3ccc(NC(=O)C4CC4)cc3)n2)n[nH]1 [tozasertib]
# How it was run: as §1
# [8] = compound: Cc1cc(SCc2sc(-c3ccc(C(F)(F)F)cc3)nc2C)ccc1OCC(=O)O
# How it was run: as §1
# [9] = compound: Cc1ccc(-n2nc(C(C)(C)C)cc2NC(=O)Nc2ccc(OCCN3CCOCC3)c3ccccc23)cc1 [doramapimod]
# How it was run: as §1
# [10] = compound: Cc1ccc(C(=O)N(CCCN)[C@@H](c2nc3cc(Cl)ccc3c(=O)n2Cc2ccccc2)C(C)C)cc1 [ispinesib]
# How it was run: as §1
# UniProt Q7Z569, sequence (Q7Z569 whole entry, looked up): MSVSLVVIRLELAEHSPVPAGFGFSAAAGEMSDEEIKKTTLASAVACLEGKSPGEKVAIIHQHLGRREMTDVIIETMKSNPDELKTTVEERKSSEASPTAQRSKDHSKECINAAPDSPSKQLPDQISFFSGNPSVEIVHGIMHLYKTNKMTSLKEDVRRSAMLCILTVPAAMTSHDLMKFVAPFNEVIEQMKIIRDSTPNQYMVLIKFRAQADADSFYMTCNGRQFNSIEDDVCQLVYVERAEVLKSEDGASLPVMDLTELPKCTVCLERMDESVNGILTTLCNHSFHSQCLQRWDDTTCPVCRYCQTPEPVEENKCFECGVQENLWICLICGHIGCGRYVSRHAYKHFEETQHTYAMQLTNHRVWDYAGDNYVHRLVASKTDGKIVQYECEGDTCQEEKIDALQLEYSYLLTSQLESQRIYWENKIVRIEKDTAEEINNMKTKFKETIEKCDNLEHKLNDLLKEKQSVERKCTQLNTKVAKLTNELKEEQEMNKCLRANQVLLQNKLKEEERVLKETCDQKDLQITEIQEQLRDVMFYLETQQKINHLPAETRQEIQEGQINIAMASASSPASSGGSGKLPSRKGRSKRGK
# UniProt Q9Y6E2, sequence (Q9Y6E2 whole entry, looked up): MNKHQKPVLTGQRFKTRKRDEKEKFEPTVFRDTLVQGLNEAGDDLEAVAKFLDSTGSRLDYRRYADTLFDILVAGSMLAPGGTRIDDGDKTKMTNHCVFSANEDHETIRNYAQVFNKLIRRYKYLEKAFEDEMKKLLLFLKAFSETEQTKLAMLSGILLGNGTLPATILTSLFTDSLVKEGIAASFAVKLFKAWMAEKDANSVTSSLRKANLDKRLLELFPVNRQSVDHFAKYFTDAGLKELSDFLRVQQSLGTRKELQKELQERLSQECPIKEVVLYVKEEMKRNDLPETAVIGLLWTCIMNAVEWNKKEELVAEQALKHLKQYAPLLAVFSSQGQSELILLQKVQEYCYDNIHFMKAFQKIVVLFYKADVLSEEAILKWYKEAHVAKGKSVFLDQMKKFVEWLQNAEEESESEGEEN
# UniProt P31751, sequence (P31751 whole entry, looked up): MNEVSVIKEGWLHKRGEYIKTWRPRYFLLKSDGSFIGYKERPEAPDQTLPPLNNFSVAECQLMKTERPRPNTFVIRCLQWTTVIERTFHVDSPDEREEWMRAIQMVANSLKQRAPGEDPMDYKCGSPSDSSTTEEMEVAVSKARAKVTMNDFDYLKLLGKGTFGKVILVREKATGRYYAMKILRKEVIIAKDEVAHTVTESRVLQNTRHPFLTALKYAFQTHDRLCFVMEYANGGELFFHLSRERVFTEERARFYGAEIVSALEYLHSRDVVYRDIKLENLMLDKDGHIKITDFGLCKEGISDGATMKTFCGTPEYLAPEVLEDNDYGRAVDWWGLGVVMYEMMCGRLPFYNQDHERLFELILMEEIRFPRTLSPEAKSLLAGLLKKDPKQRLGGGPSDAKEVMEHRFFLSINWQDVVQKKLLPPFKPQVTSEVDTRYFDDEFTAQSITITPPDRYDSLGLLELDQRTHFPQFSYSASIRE
# UniProt Q06481, sequence (Q06481 whole entry, looked up): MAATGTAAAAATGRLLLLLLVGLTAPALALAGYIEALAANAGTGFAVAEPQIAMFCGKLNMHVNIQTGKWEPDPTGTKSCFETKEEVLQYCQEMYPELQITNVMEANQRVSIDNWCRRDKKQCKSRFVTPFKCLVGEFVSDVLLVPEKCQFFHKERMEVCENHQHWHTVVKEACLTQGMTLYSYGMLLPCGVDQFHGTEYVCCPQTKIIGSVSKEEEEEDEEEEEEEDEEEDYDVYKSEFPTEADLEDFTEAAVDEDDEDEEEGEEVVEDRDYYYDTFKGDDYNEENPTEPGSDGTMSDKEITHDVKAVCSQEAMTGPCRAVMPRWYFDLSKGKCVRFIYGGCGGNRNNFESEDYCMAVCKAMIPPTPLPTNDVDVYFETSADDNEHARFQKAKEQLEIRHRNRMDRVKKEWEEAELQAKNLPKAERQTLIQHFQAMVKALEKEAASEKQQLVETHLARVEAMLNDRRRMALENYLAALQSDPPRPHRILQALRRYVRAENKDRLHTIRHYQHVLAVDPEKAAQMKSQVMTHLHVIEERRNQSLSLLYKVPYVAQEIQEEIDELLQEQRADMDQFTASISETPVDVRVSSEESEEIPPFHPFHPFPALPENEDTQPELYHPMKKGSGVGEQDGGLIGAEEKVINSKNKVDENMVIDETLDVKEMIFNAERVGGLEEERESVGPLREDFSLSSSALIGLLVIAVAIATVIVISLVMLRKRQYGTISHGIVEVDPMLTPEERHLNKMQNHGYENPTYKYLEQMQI
# UniProt P35670, sequence (P35670 whole entry, looked up): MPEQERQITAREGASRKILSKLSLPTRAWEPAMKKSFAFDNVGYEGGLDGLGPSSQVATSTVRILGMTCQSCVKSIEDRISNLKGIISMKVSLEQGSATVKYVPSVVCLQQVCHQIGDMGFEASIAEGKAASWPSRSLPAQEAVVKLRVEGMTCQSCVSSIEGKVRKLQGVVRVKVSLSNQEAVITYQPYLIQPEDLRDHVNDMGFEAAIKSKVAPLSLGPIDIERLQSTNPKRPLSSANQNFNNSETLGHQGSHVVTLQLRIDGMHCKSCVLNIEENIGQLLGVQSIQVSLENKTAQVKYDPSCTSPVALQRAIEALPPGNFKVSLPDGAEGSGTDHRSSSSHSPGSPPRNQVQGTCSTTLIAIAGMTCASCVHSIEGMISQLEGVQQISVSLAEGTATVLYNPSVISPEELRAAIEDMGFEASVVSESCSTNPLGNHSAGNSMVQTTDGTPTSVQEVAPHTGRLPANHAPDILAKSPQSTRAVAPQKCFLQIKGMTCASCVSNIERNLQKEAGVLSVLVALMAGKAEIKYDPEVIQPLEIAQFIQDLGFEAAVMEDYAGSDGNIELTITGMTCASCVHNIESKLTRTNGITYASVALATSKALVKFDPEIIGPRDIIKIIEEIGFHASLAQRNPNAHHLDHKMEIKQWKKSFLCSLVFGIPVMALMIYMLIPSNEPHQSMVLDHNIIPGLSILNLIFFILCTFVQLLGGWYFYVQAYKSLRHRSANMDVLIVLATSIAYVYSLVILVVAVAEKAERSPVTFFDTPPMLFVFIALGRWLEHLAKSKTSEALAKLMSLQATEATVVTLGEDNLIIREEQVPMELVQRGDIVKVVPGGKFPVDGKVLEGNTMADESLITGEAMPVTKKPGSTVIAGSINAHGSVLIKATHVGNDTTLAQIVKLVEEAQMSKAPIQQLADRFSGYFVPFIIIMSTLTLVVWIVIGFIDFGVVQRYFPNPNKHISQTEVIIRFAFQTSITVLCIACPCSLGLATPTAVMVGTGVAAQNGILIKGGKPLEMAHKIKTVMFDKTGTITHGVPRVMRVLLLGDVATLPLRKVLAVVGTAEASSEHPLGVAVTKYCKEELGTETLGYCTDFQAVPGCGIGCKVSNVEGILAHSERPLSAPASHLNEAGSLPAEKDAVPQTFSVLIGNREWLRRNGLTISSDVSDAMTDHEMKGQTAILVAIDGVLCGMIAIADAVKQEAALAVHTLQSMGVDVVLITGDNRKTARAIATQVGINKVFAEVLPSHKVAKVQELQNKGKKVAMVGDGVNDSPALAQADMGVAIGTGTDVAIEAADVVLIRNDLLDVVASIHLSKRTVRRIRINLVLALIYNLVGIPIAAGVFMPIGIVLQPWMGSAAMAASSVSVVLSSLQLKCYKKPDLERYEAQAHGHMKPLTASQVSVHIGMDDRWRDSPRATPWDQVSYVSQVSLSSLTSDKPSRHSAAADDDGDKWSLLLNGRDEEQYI
# UniProt Q9H7F0, sequence (Q9H7F0 whole entry, looked up): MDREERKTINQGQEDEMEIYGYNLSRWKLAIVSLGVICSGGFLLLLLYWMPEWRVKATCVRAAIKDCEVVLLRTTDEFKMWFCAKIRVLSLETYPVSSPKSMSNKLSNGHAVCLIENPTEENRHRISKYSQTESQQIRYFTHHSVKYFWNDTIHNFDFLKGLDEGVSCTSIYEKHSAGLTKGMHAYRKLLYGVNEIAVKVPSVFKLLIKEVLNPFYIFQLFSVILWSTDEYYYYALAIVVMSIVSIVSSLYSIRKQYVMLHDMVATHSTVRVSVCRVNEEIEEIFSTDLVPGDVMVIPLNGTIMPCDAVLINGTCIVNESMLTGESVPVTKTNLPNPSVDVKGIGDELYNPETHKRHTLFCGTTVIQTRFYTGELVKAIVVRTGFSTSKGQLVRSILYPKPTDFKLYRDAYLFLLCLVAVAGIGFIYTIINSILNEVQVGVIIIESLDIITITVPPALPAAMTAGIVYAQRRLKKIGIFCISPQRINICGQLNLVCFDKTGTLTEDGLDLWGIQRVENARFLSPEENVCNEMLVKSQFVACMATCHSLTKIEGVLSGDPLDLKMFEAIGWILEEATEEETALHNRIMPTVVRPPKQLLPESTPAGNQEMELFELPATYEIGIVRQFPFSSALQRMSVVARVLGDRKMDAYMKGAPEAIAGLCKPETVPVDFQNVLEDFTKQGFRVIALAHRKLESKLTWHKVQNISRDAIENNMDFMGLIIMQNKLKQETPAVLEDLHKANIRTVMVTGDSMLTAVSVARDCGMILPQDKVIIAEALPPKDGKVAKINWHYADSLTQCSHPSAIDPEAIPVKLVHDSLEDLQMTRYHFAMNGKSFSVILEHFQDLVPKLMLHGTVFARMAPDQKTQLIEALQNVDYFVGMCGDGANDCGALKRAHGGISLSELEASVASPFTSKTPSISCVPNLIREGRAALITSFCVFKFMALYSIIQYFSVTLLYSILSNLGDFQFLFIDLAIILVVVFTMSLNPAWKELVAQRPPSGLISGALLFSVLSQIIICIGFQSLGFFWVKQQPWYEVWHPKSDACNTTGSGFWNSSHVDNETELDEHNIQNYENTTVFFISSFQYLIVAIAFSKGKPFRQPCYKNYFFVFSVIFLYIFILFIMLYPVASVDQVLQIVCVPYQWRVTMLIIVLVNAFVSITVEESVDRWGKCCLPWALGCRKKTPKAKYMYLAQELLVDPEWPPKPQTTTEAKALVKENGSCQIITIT
Target,log2 fold change [1],log2 fold change [2],log2 fold change [3],log2 fold change [4],log2 fold change [5],log2 fold change [6],log2 fold change [7],log2 fold change [8],log2 fold change [9],log2 fold change [10]
ALDH1B1 (UniProt P30837),0.054,-0.067,0.12,-0.068,0.021,-0.025,-0.011,0.008,-0.006,0.019
ACSF3 (UniProt Q4G176),0.018,0.063,-0.002,0.026,0.014,0.09,0.023,0.022,-0.027,0.174
ACP1 (UniProt P24666),0.077,-0.063,-0.033,0.165,0.021,-0.083,0.108,0.324,0.141,
BLOC1S3 (UniProt Q6QNY0),-0.001,0.014,0.116,0.065,0.068,-0.132,-0.012,-0.052,-0.038,0.012
ACSL4 (UniProt O60488),0.02,-0.338 (active),0.07,0.099,0.045,-0.089,0.032,0.151,0.01,-0.311 (active)
BID isoform 2 (UniProt P55957),0.047,0.087,0.409 (active),-0.019,0.049,-0.012,-0.012,-0.003,-0.013,0.022
APLP2 (UniProt Q06481),0,0.032,-0.012,-0.035,0.088,0.117,0.103,-0.049,0.049,0.16
BRAP (UniProt Q7Z569),0.027,-0.205,0.008,-0.01,-0.046,-0.024,0.072,0.093,0.081,-0.089
AGPAT5 (UniProt Q9NUQ2),0.035,-0.117,0.151,-0.014,0.065,-0.09,0.002,-0.029,0.001,-0.145
ATL2 (UniProt Q8NHH9),0.078,-0.031,-0.003,-0.014,0.052,-0.035,-0.062,0.056,-0.018,0.376 (active)
BPHL (UniProt Q86WA6),0.02,-0.036,0.008,-0.059,0.024,0.05,0.192,-0.01,0.004,0.01
ACBD6 (UniProt Q9BR61),0.386 (active),-0.36,-0.041,0.075,-0.026,0.076,0.032,0.082,-0.048,-0.14
ATP7B (UniProt P35670),-0.009,-0.005,0.03,0.065,0.092,-0.141,0.033,-0.014,0.137,-0.015
BZW2 (UniProt Q9Y6E2),0.006,-0.146,0.096,-0.037,-0.001,-0.218,0.011,0.047,-0.047,-0.072
AGPAT3 isoform 3 (UniProt Q9NRZ7),-0.051,-0.04,0.125,-0.074,0.005,-0.004,-0.002,0.023,0.004,-0.074
AP2A1 (UniProt O95782),-0.011,-0.127,-0.006,-0.237 (active),-0.015,0.01,-0.126,0.02,0.039,0.081
ARHGAP1 (UniProt Q07960),0.011,0.154,0.038,-0.003,0.057,0.011,0.046,0,-0.039,0.235 (active)
ALKBH4 (UniProt Q9NXW9),0.082,-0.033,0.172,0.029,-0.068,-0.084,0.024,0.12,0.037,-0.109
ATP13A3 (UniProt Q9H7F0),0.076,-0.251,-0.037,0.056,0.09,0,-0.118,-0.043,0.045,-0.251
ATP1A1 (UniProt P05023),0.032,0.165,0.028,-0.117,0.029,-0.049,-0.061,-0.035,-0.047,0.106
ATP9B (UniProt O43861),0.281,-0.033,-0.066,-0.098,0.029,-0.053,0.004,0,0.015,-0.208
BRIX1 (UniProt Q8TDN6),-0.027,-0.097,-0.292,0.318,-0.117,0.056,0.196,0.093,0.288,0.166
ARGLU1 (UniProt Q9NWB6),-0.038,-0.008,-0.039,-0.344,-0.011,0.212,0.037,-0.027,0.047,0.242
ADD3 isoform 2 (UniProt Q9UEY8),-0.032,0.028,0.101,-0.248,0.049,-0.211,0.047,0.089,-0.074,0.036
B4GALT1 (UniProt P15291),-0.007,-0.479 (active),-0.031,-0.124,0.035,0.161,0.014,0.049,0.071,-0.066
BTAF1 (UniProt O14981),0.055,-0.076,0.094,0.041,-0.016,-0.05,0.015,0.044,0.006,0.016
AAR2 (UniProt Q9Y312),-0.06,-0.081,0.019,0.054,0.045,-0.29,0.011,0.021,-0.038,0.085
AKT2 (UniProt P31751),0.035,-0.18,-0.211,0.051,0.039,-0.233,-0.075,0.113,0.015,-0.083
ATP13A2 (UniProt Q9NQ11),-0.012,-0.214,0.031,0.008,0.105,0.01,-0.006,0.018,0.025,-0.363 (active)
ARL1 (UniProt P40616),0.01,-0.073,0.094,-0.092,-0.004,-0.111,0.028,0.031,0.018,-0.064
